Holding throughout (experiment): DAPPL (digital affinity profiling via proximity ligation, sequencing); 10 mM Tris-HCl pH 7.5, 50 mM NaCl, 1 mM DTT, 4% glycerol, room temperature, 30 min; GST-TFs on glutathione beads, 16-mer random dsDNA library, 0.1% formaldehyde crosslink after washing; high values mean tight binding
Holding throughout (details): protein: recombinant; tags: N-terminal GST; dsDNA, one strand shown

One test addresses T1, FLI1 (Homo sapiens, UniProt Q01543 1-452).
T1 sequence: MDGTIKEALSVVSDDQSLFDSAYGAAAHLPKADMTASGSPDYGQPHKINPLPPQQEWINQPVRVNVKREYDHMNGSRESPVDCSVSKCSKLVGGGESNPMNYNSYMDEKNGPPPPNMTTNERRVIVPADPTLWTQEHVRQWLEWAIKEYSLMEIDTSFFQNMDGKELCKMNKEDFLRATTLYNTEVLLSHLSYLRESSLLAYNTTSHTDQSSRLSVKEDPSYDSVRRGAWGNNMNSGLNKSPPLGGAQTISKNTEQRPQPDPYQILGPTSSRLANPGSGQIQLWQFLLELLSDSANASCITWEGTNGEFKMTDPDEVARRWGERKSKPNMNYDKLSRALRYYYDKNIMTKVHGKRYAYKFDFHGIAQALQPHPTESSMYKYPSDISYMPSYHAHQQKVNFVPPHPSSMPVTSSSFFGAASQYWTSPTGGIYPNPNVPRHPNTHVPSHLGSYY
The essentials: (§1)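 Human transcription factors fused to GST were expressed in yeast, captured on glutathione beads, given DNA barcodes and pooled with a GST-only negative control. Pools were incubated with 200 nmole of a 16-mer random double-stranded DNA library in Tris/NaCl/DTT/glycerol buffer at room temperature for 30 min. They were then washed, crosslinked with 0.1% formaldehyde, proximity-ligated (BsaI/T4 ligase, 1 h, 37 °C), PCR-amplified and sequenced on an Illumina NextSeq500. Binding signal is each 6-mer's read frequency for a factor divided by its frequency for the GST control.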

A further test concerns the target T2, ELK1 (Homo sapiens, UniProt P19419 1-428).
T2 sequence: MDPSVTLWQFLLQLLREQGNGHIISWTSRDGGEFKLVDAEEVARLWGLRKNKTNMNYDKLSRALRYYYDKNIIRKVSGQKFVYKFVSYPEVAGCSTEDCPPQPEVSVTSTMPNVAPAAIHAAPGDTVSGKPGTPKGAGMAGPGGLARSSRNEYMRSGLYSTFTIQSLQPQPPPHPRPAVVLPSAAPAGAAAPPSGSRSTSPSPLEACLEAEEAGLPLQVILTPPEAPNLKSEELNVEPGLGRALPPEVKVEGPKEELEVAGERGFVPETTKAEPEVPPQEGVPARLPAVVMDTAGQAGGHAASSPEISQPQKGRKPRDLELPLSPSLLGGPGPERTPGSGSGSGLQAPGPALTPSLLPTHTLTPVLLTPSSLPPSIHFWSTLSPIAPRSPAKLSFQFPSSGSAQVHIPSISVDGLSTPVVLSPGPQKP
The essentials:
as §1

The target in another test is T3, GABPA (Homo sapiens, UniProt Q06546 1-454).
T3 sequence: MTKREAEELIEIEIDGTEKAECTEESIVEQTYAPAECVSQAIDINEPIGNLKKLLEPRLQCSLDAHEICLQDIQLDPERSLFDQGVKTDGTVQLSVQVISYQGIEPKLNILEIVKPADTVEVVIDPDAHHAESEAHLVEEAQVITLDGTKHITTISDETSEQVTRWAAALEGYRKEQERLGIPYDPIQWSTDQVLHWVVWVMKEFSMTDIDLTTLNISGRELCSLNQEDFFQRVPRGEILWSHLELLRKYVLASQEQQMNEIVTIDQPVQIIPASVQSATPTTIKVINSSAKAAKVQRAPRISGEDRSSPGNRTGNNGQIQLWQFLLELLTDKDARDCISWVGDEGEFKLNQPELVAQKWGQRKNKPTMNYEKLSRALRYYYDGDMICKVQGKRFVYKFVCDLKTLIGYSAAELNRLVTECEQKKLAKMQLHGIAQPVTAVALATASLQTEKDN
The essentials: as §1

The target in another test is T4, ERG (Homo sapiens, UniProt P11308 1-479).
T4 sequence: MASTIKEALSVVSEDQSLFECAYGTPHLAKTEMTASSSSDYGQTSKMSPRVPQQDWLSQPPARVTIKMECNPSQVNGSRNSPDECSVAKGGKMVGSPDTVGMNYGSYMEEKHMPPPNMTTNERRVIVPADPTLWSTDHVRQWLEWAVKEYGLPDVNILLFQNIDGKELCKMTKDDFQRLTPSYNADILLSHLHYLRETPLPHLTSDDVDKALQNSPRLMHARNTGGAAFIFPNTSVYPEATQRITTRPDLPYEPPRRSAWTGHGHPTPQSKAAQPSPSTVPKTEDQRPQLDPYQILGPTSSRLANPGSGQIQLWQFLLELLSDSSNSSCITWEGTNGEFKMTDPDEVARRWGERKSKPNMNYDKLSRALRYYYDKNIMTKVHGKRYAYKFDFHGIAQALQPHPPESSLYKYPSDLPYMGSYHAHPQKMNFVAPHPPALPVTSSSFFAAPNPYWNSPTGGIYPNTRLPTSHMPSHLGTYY
The essentials:
as §1

For another test, the target named is ELF1 (Homo sapiens, UniProt P32519 1-619). In a few lines: as §1
A further test deals with T5, EHF (Homo sapiens, UniProt Q9NZC4 1-300).
T5 sequence: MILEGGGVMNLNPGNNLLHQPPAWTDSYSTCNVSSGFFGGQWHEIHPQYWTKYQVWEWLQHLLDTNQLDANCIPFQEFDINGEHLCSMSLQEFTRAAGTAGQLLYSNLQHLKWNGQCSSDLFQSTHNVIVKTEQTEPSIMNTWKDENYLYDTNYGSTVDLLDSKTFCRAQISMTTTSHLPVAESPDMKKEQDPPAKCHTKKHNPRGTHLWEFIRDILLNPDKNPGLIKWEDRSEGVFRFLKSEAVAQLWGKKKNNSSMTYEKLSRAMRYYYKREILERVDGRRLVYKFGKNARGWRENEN
The essentials:
as §1

Test [1] has as its target SPI1 (Homo sapiens, UniProt P17947 1-270). The essentials: as §1
For another test, the target named is SPIB (Homo sapiens, UniProt Q01892 1-262). In a few lines: as §1
The next test has as its target T6, ELK3 (Homo sapiens, UniProt P41970 1-407).
T6 sequence: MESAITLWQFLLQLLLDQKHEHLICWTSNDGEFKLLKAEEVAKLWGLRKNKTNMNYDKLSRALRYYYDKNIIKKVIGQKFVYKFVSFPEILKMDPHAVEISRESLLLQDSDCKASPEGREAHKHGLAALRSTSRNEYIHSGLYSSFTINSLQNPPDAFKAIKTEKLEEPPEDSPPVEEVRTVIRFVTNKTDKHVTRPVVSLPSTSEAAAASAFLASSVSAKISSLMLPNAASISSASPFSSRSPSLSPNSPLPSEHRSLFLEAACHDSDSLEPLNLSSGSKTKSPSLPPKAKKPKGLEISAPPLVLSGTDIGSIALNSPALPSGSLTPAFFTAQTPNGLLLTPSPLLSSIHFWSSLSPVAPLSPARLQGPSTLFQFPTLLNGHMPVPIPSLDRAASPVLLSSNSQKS
The essentials:
as §1

Test [2] addresses SPI1 (Homo sapiens, UniProt P17947 1-270). The essentials:
as §1
This is another data set of the same source.

ELF1, sequence (P32519 whole entry): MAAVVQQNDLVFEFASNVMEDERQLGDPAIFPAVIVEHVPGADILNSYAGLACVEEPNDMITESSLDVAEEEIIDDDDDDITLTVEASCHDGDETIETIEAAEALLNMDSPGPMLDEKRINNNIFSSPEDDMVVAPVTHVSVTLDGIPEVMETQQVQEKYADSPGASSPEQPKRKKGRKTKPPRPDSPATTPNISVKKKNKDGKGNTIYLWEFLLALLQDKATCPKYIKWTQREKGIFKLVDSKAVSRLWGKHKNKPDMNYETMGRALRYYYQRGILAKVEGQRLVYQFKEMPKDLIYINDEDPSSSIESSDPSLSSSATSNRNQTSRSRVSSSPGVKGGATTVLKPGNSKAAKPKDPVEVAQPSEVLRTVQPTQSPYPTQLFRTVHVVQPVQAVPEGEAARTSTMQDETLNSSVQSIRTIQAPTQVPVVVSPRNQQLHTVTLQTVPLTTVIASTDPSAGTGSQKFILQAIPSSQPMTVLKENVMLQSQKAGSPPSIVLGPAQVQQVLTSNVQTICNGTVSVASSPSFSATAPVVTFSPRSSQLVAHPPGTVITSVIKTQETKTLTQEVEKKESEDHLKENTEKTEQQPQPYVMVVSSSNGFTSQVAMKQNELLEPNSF
SPIB, sequence (Q01892 whole entry): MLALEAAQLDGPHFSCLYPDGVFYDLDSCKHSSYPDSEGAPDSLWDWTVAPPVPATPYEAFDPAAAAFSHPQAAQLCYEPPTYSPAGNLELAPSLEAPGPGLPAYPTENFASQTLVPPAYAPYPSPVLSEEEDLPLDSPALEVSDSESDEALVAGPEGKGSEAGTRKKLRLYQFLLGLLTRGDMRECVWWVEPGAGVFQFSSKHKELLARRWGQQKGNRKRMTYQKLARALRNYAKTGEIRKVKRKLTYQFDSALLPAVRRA

In the case of CTCTTT, the binding signal with FLI1 was 1.37 fold enrichment (6-mer frequency, TF over GST control); with ELK1, 1.33 fold enrichment (6-mer frequency, TF over GST control); with GABPA, 1.39 fold enrichment (6-mer frequency, TF over GST control); with ERG, 1.43 fold enrichment (6-mer frequency, TF over GST control); in the test with ELF1, 1.53 fold enrichment (6-mer frequency, TF over GST control); with EHF, 1.55 fold enrichment (6-mer frequency, TF over GST control). Further, the binding signal with SPI1 [1] was 2.23 fold enrichment (6-mer frequency, TF over GST control); in the test with SPIB, 1.42 fold enrichment (6-mer frequency, TF over GST control); in the test with ELK3, 1.66 fold enrichment (6-mer frequency, TF over GST control).

In the case of TTCCGC, the binding signal was 3.03 fold enrichment (6-mer frequency, TF over GST control) with FLI1; 3.07 fold enrichment (6-mer frequency, TF over GST control) with ELK1; 2.79 fold enrichment (6-mer frequency, TF over GST control) with GABPA; 3.22 fold enrichment (6-mer frequency, TF over GST control) in the test with ERG; 2.85 fold enrichment (6-mer frequency, TF over GST control) with ELF1; 3.08 fold enrichment (6-mer frequency, TF over GST control) with EHF. For the same sequence, the binding signal is 4.75 fold enrichment (6-mer frequency, TF over GST control) in the test with SPI1 [2]; 3.15 fold enrichment (6-mer frequency, TF over GST control) in the test with SPIB; 3.03 fold enrichment (6-mer frequency, TF over GST control) in the test with ELK3.

Turning to ACGGAT, the binding signal in the test with FLI1 is 1.27 fold enrichment (6-mer frequency, TF over GST control); in the test with ELK1, 1.21 fold enrichment (6-mer frequency, TF over GST control); with GABPA, 1.21 fold enrichment (6-mer frequency, TF over GST control); with ERG, 1.37 fold enrichment (6-mer frequency, TF over GST control); with ELF1 it was 1.22 fold enrichment (6-mer frequency, TF over GST control); in the test with EHF it was 1.3 fold enrichment (6-mer frequency, TF over GST control). The binding signal is 1.2 fold enrichment (6-mer frequency, TF over GST control) with SPI1 [1]; 1.19 fold enrichment (6-mer frequency, TF over GST control) with SPIB; 1.29 fold enrichment (6-mer frequency, TF over GST control) in the test with ELK3.

With TGGCTC, the binding signal with FLI1 was 1.4 fold enrichment (6-mer frequency, TF over GST control); in the test with ELK1 it was 1.43 fold enrichment (6-mer frequency, TF over GST control); in the test with GABPA, 1.47 fold enrichment (6-mer frequency, TF over GST control); in the test with ERG it was 1.43 fold enrichment (6-mer frequency, TF over GST control); with ELF1, 1.46 fold enrichment (6-mer frequency, TF over GST control); in the test with EHF, 1.34 fold enrichment (6-mer frequency, TF over GST control). In addition, the binding signal with SPI1 [1] was 1.16 fold enrichment (6-mer frequency, TF over GST control); in the test with SPIB, 1.39 fold enrichment (6-mer frequency, TF over GST control); with ELK3 it was 1.3 fold enrichment (6-mer frequency, TF over GST control).

In the case of CTGCTG, the binding signal with FLI1 is 1.15 fold enrichment (6-mer frequency, TF over GST control); in the test with ELK1, 1.26 fold enrichment (6-mer frequency, TF over GST control); with GABPA, 1.27 fold enrichment (6-mer frequency, TF over GST control); in the test with ERG, 1.11 fold enrichment (6-mer frequency, TF over GST control); in the test with ELF1, 1.4 fold enrichment (6-mer frequency, TF over GST control); with EHF it was 1.39 fold enrichment (6-mer frequency, TF over GST control). Besides, the binding signal with SPI1 [1] is 1.24 fold enrichment (6-mer frequency, TF over GST control); with SPIB it was 1.04 fold enrichment (6-mer frequency, TF over GST control); with ELK3, 1.3 fold enrichment (6-mer frequency, TF over GST control).

Turning to TAACTG, the binding signal in the test with FLI1 was 1.12 fold enrichment (6-mer frequency, TF over GST control); in the test with ELK1 it was 1.19 fold enrichment (6-mer frequency, TF over GST control); with GABPA, 1.24 fold enrichment (6-mer frequency, TF over GST control); with ERG it was 1.25 fold enrichment (6-mer frequency, TF over GST control); in the test with ELF1, 1.27 fold enrichment (6-mer frequency, TF over GST control); with EHF, 1.15 fold enrichment (6-mer frequency, TF over GST control). For the same sequence, the binding signal was 1.21 fold enrichment (6-mer frequency, TF over GST control) with SPI1 [1]; 1.33 fold enrichment (6-mer frequency, TF over GST control) in the test with SPIB; 1.26 fold enrichment (6-mer frequency, TF over GST control) with ELK3.

Turning to ATGGCA, the binding signal with FLI1 is 1.26 fold enrichment (6-mer frequency, TF over GST control); with ELK1, 1.22 fold enrichment (6-mer frequency, TF over GST control); with GABPA, 1.26 fold enrichment (6-mer frequency, TF over GST control); with ERG it was 1.27 fold enrichment (6-mer frequency, TF over GST control); with ELF1, 1.24 fold enrichment (6-mer frequency, TF over GST control); in the test with EHF, 1.35 fold enrichment (6-mer frequency, TF over GST control). In addition, the binding signal with SPI1 [1] was 1.21 fold enrichment (6-mer frequency, TF over GST control); with SPIB, 1.19 fold enrichment (6-mer frequency, TF over GST control); with ELK3 it was 1.22 fold enrichment (6-mer frequency, TF over GST control).

Source of the values: PMC7862700, “An all-to-all approach to the identification of sequence-specific readers for epigenetic DNA modifications on cytosine”.
